37 molecules from PubChem BioAssay (NCI) can be followed below.

Compounds without any hit were thinned out: in the full panel of roughly 83,000, 20% have a hit.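 Percent growth is the endpoint: 0 to 100 indicates growth inhibition (40 means 60% inhibition), 0 means no net growth, and negative values indicate cell death.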 Activity calls are given as the source filed them. How the source made its calls: active means growth percent below 10; inactive means the rest.

The experiment concerns OVCAR-5 ovarian. Description: NCI-60 one-dose screen, 48 h (100 = growth as untreated, 0 = no growth, -100 = all killed). The following applies: 10 µM unless noted.
On to `Cn1cc(C2=C(c3cn(C4CCN(Cc5ccccn5)CC4)c4ccccc34)C(=O)NC2=O)c2ccccc21`, for which the growth is 31.2% (inactive).

As to `O=C1OCCC1Br` (configuration not stated), the growth is 104% (inactive).

On to `CC(CO)NC1CCCCC1` (configuration not stated), for which the growth was 102% (inactive).

As for `CC[C@H](C)[C@H](NC(=O)C12CC(NC(C)=O)(C1)C2)C(=O)N(C)[C@H](C[C@@H](OC(C)=O)c1nc(C(=O)N[C@@H](Cc2ccccc2)C[C@H](C)C(=O)OC)cs1)C(C)C`, the growth was 44% (inactive).

`CC[C@H](C)[C@H](NC(=O)NC(C)(C)C)C(=O)N(C)[C@H](C[C@@H](OC(C)=O)c1nc(C(=O)N[C@@H](Cc2ccccc2)C[C@H](C)C(=O)OC)cs1)C(C)C`: the growth is 34.8% (inactive).

Consider `ClCCN(CCCl)Cc1ccc(Nc2ccnc3cc(Cl)ccc23)cc1`, for which the growth was 74.1% (inactive).

For the molecule `O=C(N/N=C\c1ccc(N(CCCl)CCCl)cc1)c1cccc([N+](=O)[O-])c1`, the growth was 109% (inactive).

On to `O=[N+]([O-])c1c(Br)sc(Br)c1[N+](=O)[O-]`, for which the growth was 76.3% (inactive).

As for `CC12CC(=O)C3(SC#N)C(CCC4=CC(=O)CCC43C)C1CCC2=O` (configuration not stated), the growth is 103% (inactive).

Consider `CCn1c2ccccc2c2cc(C(=O)c3ccc(C)c4ccccc34)ccc21`, for which the growth is 28.6% (inactive).

Regarding `COc1ccc([As]=[As]c2ccc(OC)c(NCS(=O)(=O)O)c2)cc1NCS(=O)(=O)O` (configuration not stated), the growth is 63.8% (inactive).

As for `NC1CC2CCCCC2CC1(O)c1ccccc1` (configuration not stated), the growth is 95.4% (inactive).

`N/C(=N/N=C/c1ccncc1)N[N+](=O)[O-]`: the growth is 94.2% (inactive).

Turning to `O=C1CCC2(O)[C@@H]3Cc4ccc(O)c5c4[C@]2(CCN3Cc2ccoc2)C1O5` (some centres not stated), the growth is 98.7% (inactive).

As to `CCOP(=O)(Nc1ccc2c(c1)/C(=N/NC(N)=S)c1ccccc1-2)OCC`, the growth was 105% (inactive).

On to `O=C(N/N=C\c1ccc(N(CCCl)CCCl)cc1Cl)c1cccnc1`, for which the growth was -3.04% (active).

Turning to `COC(=O)CCc1c[nH]c2ccc(N(CCCl)CCCl)cc12`, the growth was 80.3% (inactive).

For `COc1cc(C=Nc2cccc(C(=O)O)c2)ccc1N(CCCl)CCCl`, the growth is 110% (inactive).

For the molecule `C/C(CC(C)(C)N1CC1)=N\NC(=O)Nc1cccc2ccccc12`, the growth is 100% (inactive).

As for `CCCCNC(c1ccc(Cl)cc1)C(O)c1ccc(Cl)cc1` (configuration not stated), the growth was 56% (inactive).

For the molecule `O=C(O)CNC(=O)C(Cl)(Cl)Cl`, the growth is 97.1% (inactive).

Take `CC1(C)[C@H](O)[C@H](F)C[C@@]2(C)Oc3ccc(C(=O)Nc4ccc5c(c4)NC(=O)C54CCN(CCCCC#N)CC4)cc3C[C@H]12`: the growth is 62.9% (inactive).

On to `COC(=O)[C@@H](C)C[C@H](Cc1ccccc1)NC(=O)c1csc([C@@H](C[C@H](C(C)C)N(C)C(=O)[C@@H](NC(=O)[C@H]2CCCCN2C)C(C)C)OC(C)=O)n1`, for which the growth was 26.4% (inactive).

Turning to `N#CCCNc1ccccc1`, the growth is 104% (inactive).

For `CCCCCC1(CCBr)C(=O)NC(=O)NC1=O`, the growth is 96.6% (inactive).

In the case of `CC[C@H](C)[C@H](NC(=O)[C@H]1CCCCN1C)C(=O)N(C)[C@H](CCc1nc(C(=O)N[C@@H](Cc2ccccc2)C[C@H](C)C(=O)OC)cs1)C(C)C`, the growth is 49.3% (inactive).

In the case of `COC(=O)[C@@H](C)C[C@H](Cc1ccccc1)NC(=O)c1csc([C@@H](C[C@H](C(C)C)N(C)C(=O)[C@@H](NC(=O)[C@H]2CCCCN2C)C(C(F)(F)F)C(F)(F)F)OC(C)=O)n1`, the growth was 39.6% (inactive).

For `NC(CCl)CCl`, the growth is 107% (inactive).

On to `[Cl][Hg][n]1c(-c2ccco2)nc2ccccc21`, for which the growth is 117% (inactive).

On to `Cc1cc(N(CCCl)CCCl)ccc1C=Nc1ccccc1-c1ccccc1`, for which the growth is 43.1% (inactive).

For `CCC1CN1CCCCN1CC1CC` (configuration not stated), the growth is 102% (inactive).

For the molecule `COC(=O)[C@@H](C)C[C@H](Cc1ccccc1)NC(=O)c1csc([C@@H](C[C@H](C(C)C)N(C)C(=O)[C@@H](NC(=O)C23CC(NC(C)=O)(C2)C3)C2CC2)OC(C)=O)n1`, the growth is 103% (inactive).

For the molecule `O=[N+]([O-])CC(O)C(Cl)(Cl)Cl` (configuration not stated), the growth was 93.6% (inactive).

For `O=[N+]([O-])c1ccc(OP(=O)(CCl)N(CCCl)CCCl)cc1` (configuration not stated), the growth was 99.6% (inactive).

For `CCOc1ccc(/C=C/[N+](=O)[O-])cc1`, the growth is 89.8% (inactive).

Regarding `CN(C)CCCOc1ccc2c(c1)c(C(=O)C(=O)NCCO)cn2Cc1ccccc1`, the growth is 108% (inactive).

Regarding `O=C(CC1(O)C(=O)Nc2ccc(Cl)cc21)c1ccc(C(=O)NCC2CCC3(CC2)OOC2(CCCCC2)OO3)cc1` (configuration not stated), the growth was 47.4% (inactive).
